Test results taken from PubChem BioAssay.
Activity calls are given as the source filed them.

Each compound was assayed against NADPH oxidase 4 (Homo sapiens) (UniProt Q9NPH5) (assay: compounds shifting NOX4 Amplex Red fluorescence – cell-based, HEK293-NOX4, tetracycline-induced, NOX inhibitor project, primary screen (AID 1160)). Details: HEK293-NOX4, Amplex Red H2O2 fluorescence, 45 min; higher = more signal, called active from +8 up or from −8 down.
Chain of NADPH oxidase 4 (Homo sapiens) (Q9NPH5 whole entry, looked up): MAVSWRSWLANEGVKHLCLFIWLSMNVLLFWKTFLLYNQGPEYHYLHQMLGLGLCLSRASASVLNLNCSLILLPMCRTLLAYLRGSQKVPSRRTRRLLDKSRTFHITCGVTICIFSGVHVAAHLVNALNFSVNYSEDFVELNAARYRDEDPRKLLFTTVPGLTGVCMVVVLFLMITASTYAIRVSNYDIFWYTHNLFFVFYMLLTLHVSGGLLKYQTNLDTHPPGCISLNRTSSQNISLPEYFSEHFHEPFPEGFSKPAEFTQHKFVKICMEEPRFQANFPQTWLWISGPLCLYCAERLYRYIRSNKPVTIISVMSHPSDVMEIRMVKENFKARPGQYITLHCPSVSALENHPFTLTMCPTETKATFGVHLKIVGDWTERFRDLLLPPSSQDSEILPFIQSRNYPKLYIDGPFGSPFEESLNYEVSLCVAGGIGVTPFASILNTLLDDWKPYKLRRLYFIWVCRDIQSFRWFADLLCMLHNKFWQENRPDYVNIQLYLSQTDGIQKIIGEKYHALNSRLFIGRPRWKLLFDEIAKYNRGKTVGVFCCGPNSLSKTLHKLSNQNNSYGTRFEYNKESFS

z-score, inactive:
CCOC(=O)C1CCCCN1 (stereo not drawn) 0.0488
C=C(/C(=C/C[C@H](OC(=O)c1ccncc1)c1ccc(CO)o1)c1cc(C(=O)OC)ccc1OC)C(C)C -0.154
COC(=O)[C@@]1(Cc2ccccc2)[C@H]2c3cc(C(=O)N(C)C)n(CCN4CNCC4=O)c3C[C@H]2CN1C(=O)c1ccccc1 0.554
O=C1O[C@H](c2ccccc2)[C@H](c2ccccc2)N2[C@H]1[C@@H](C(=O)Nc1nc3ccccc3s1)[C@]1(C(=O)Nc3ccc(C#CC4(O)CCCCCC4)cc31)[C@H]2c1ccccc1OCCO 0.578
CCOC(=O)C[C@H]1[C@H](OC(=O)c2ccccc2-c2ccccc2)[C@@H](NC(=O)C2CCCCC2)c2cc(OCCCO)ccc2N1C(=O)Cc1ccc(OC)cc1 0.979
CN(C)CCCNC(=O)[C@@]1(C)c2ccccc2C(=O)N(Cc2ccccc2)[C@H]1c1ccc(CO)cc1 -1.25
NC(=O)N1C(=O)C2C(C1=O)C1C=C(CCCO)C2C(c2cccs2)N1Cc1cccc(OC(F)(F)F)c1 (stereo not drawn) 0.0752
COc1ccc(NC(=O)O[C@H]2[C@H](OC(=O)Nc3ccccc3)[C@@H](OC(=O)Nc3ccccc3)[C@@H](OC)O[C@@H]2CO)cc1 -0.713
